From PubChem BioAssay
This is a sample that favours compounds with a hit; in the whole collection about 6.5% have one here.
IL1B secr inh – qHTS for Inhibitors of Inflammasome Signaling: IL-1-beta AlphaLISA Primary Screen; activity change, % at 57.5 µM; 360,000 tested, 4.7% active; AID 743279, 2014; THP-1 LPS/ATP IL-1B secretion, AlphaLISA, 16 h; stronger effect = lower value; in the data active = activity change below about -50%; inconclusive = mostly about -30% to -49%; also: % is scaled to controls: 0 for no effect and ±100 for the full control effect
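THP-1 cells pretreated 1 hr with compounds (up to 57.5 uM final), then stimulated with LPS (250 ng/mL final) plus ATP (1.25 mM final); secreted IL-1B measured by AlphaLISA after 16 hr, decreased signal indicating inhibition.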
TGFb SMAD3 inh – qHTS for Inhibitors of TGF-b; HepG2 CAGA-GFP TGF-b/SMAD3 reporter, GFP fluorescence, 18 h; TGF-beta stimulated, 500 pg/mL final; Potency, µM (doses to about 46.1 µM), inactives show top-dose activity, negative = inhibition, actives largely listed as inhibitors; 410,000 tested, 1.2% active; also: potency is read from the fitted curve at half-maximal effect; % is scaled to controls: 0 for no effect and ±100 for the full control effect; nearly all actives have a fitted effect of over 65% in size
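Smad-responsive CAGA-GFP expression was quantified in HEPG2 cells exposed to compounds and 500 pg/mL final TGF-beta for 18 h at 37 degrees C; unstimulated wells defined full inhibition.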
Giardia killer – Small Molecules that selectively kill Giardia lamblia: qHTS; Giardia lamblia trophozoite viability; activity change, % at 7.66 µM, hits read low; 340,000 tested, 0.15% active; AID 540267, 2011; in the data active = activity change below about -80%; inconclusive = between about -30% and that limit;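 also: parasites exposed to compound for two days anaerobically before the ATP read; % is scaled to controls: 0 for no effect and ±100 for the full control effect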
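Luminescence from cellular ATP indicates surviving trophozoites (100 cells/well) following 48 hrs anaerobic compound treatment at 37 deg C; signal develops 15-30 min at room temperature.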
HT1080 IDH1KD tx – qHTS for induction of synthetic lethality in tumor cells producing 2HG: qHTS for the HT-1080-IDH1KD cell line; Potency, µM (doses to about 46.1 µM), without a hit: at the highest dose activity, negative = toxicity, hits mostly cytotoxic; HT-1080 IDH1 knockdown viability, ATP luminescence, 48 h; 360,000 tested, 2% active;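 also: potency is read from the fitted curve at half-maximal effect; 0% = DMSO wells and -100% = cell-free medium wells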
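In this qHTS, HT-1080 cells depleted of IDH1 are exposed for 48 h at 37 °C to compound titrations. Toxicity is scored from CellTiter-Glo luminescence, with DMSO as full viability and medium alone as none.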
HepG2 viability – qHTS for Inhibitors of TGF-b: Cytotox Counterscreen; HepG2 CAGA-GFP viability, ATP luminescence, 18 h; Potency, µM (titrated, usually from 46.1 µM), inactives show at the highest dose activity change, negative = cytotoxicity, usual class: cytotoxic; 410,000 tested, 0.76% active; also: potency is read from the fitted curve at half-maximal effect
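HepG2 CAGA-GFP cells (1000/well, DMEM with 1% FBS) received compound, then TGF-beta at 500 pg/mL final, and were incubated 18 hours at 37 degrees C. Viability was read by CellTiter-Glo luminescence. Media-only wells were set as complete cell-killing and DMSO as no toxicity.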
HT1080-NT tox – qHTS for induction of synthetic lethality in tumor cells producing 2HG: qHTS for the HT-1080-NT fibrosarcoma cell line; AID 686970, 2013; Potency, µM (top dose mostly 46.1 µM), for inactives: at the top dose activity, negative = less viability, actives largely listed as cytotoxic; HT-1080-NT fibrosarcoma viability, CellTiter-Glo ATP luminescence, 48 h; 360,000 tested, 1.6% active;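 also: NT is the 2HG producing partner of a matched IDH1 knockdown line; potency is read from the fitted curve at half-maximal effect; 0% = DMSO-treated cells and -100% = media-only wells without cells; nearly all actives have a fitted effect of over 55% in size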
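Luminescent CellTiter-Glo readout after 48 hours of compound exposure at 37 degrees C defined viability of HT-1080-NT cells. Activity was normalized to DMSO wells and cell-free media wells; concentration-response curves were fitted and assigned curve classes.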
* marks the source's active call; other numbers are inactive results; [ ] = another dose, or the depositor's remark. Unless noted, calls follow the shape of the dose curve; as a rule, active = well fitted curve in the direction sought with a large enough effect; inconclusive = small, poorly fitted or top-dose-only effect, or another doubt; inactive = no such curve, though single readings can be large; an effect the other way counts as inactive or inconclusive.

Screening Cc1nc2c(O)c3c(c(O)c2nc1C)C1C=CC3CC1 returned IL1B secr inh 0, TGFb SMAD3 inh inconclusive, Giardia killer -4, HT1080 IDH1KD tx 16µM*, HepG2 viability -106% and HT1080-NT tox inconclusive.
For O=C1CC(c2ccccc2)NC(=S)N1 (stereo unspecified) the results were IL1B secr inh 13, TGFb SMAD3 inh -9%, HT1080 IDH1KD tx -3%, HepG2 viability 5% and HT1080-NT tox 2%.
CC(=O)NC(c1cccs1)c1cc(F)c2cccnc2c1O (stereo unspecified) was read as TGFb SMAD3 inh inconclusive, Giardia killer 9 and HepG2 viability -49%.
For Cc1nc(N2CCC(C)CC2)c2c(C)c(C(=O)Nc3cccc(C(F)(F)F)c3)sc2n1 the results were IL1B secr inh 0, TGFb SMAD3 inh 8%, Giardia killer -11, HT1080 IDH1KD tx inconclusive, HepG2 viability -1% and HT1080-NT tox inconclusive.
`COC(=O)c1cccc(NC(=S)Nc2ccc(Cl)c(Cl)c2)c1` gave IL1B secr inh -65*, TGFb SMAD3 inh inconclusive, Giardia killer 8, HT1080 IDH1KD tx inconclusive, HepG2 viability -25% and HT1080-NT tox -20%.
`COc1ccc(-[n+]2c(C)cc(/C=C3\Sc4ccccc4N3C)cc2C)cc1` gave IL1B secr inh -94*, TGFb SMAD3 inh 102%, Giardia killer -1, HT1080 IDH1KD tx 2.3µM*, HepG2 viability -74% and HT1080-NT tox 4.1µM*.
`Cc1nc(C)c(-c2csc(Nc3ccc(N)cc3)n2)s1` gave IL1B secr inh -19, TGFb SMAD3 inh -11%, Giardia killer -29, HT1080 IDH1KD tx -6%, HepG2 viability -21% and HT1080-NT tox -20%.
Cc1ccc(NC(=O)c2ccc(NCCCN3CCC(C)CC3)c([N+](=O)[O-])c2)cc1F was read as IL1B secr inh inconclusive, TGFb SMAD3 inh 5%, Giardia killer 5, HT1080 IDH1KD tx inconclusive, HepG2 viability -5% and HT1080-NT tox inconclusive.
Screening CCc1ccc(C(=O)CSc2nc(N)cc(=O)[nH]2)cc1 returned IL1B secr inh 12, TGFb SMAD3 inh 2%, Giardia killer 2, HT1080 IDH1KD tx 6%, HepG2 viability 3% and HT1080-NT tox 0%.
`Cc1scc(C(=O)NCc2ccco2)c1-c1ccccc1` gave IL1B secr inh -5, TGFb SMAD3 inh 16%, Giardia killer 0, HT1080 IDH1KD tx inconclusive, HepG2 viability -4% and HT1080-NT tox inconclusive.
Screening CN(C)S(=O)(=O)c1ccc2c(c1)N(CC(=O)Nc1ccc(F)cc1)C(=O)CS2 returned TGFb SMAD3 inh inconclusive and HepG2 viability -1%.
Screening Cc1ccc(S(=O)(=O)Nc2ccc(N3CCN(C)CC3)nc2)cc1 returned IL1B secr inh -65*, TGFb SMAD3 inh 0%, Giardia killer 11, HT1080 IDH1KD tx -3%, HepG2 viability -9% and HT1080-NT tox 0%.
For O=C(NCc1ccc(OC(F)(F)F)cc1)C12CN(Cc3ccccc3)CC1C(c1cccc([N+](=O)[O-])c1)=NO2 (stereo unspecified) the results were IL1B secr inh -16, TGFb SMAD3 inh -3%, Giardia killer -21, HT1080 IDH1KD tx 3%, HepG2 viability -14% and HT1080-NT tox -1%.
`CC(C)Oc1ccc(CNC(=O)c2cc3ccccn3n2)cc1` gave TGFb SMAD3 inh inconclusive and HepG2 viability -2%.
